CYP2C9 inhib = inhibitors of human CYP2C9; inhibition, % at 5 µM; CYP2C9 Supersomes, luciferin-H conversion, luminescence; P11712; actives 20% (n = 96,000);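 active = blocking of liver enzyme CYP2C9 beyond about 50% at 5 µM, limit read from the data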
CYP2C19 inh = blocks human cytochrome P450 2C19; inhibition, % at 5 µM; CYP2C19 Supersomes, luciferin-H EGE luminescence, 30 min; actives 21% (n = 96,000); P33261; AID 778;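 active = CYP2C19 inhibition above a set limit at 5 µM in the primary screen, cut at about 50% in these data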
Target sequence (P33261 whole entry, looked up): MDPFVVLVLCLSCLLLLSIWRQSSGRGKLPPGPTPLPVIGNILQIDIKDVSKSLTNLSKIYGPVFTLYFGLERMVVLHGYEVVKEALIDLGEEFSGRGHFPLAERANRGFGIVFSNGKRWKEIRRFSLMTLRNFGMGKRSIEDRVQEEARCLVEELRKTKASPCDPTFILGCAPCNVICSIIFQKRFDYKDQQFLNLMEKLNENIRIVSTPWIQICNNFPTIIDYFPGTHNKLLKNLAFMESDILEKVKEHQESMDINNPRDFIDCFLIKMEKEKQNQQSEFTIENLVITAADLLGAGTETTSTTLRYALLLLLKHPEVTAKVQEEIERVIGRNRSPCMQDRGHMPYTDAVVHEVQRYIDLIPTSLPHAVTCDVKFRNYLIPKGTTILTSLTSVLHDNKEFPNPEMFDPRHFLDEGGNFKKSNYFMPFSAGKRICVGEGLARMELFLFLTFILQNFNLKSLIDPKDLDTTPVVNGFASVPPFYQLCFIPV
PostGolgi ctrl = growth of the yeast control strain, post-Golgi counter-screen | efflux-deficient yeast background strain, growth absorbance A615, 16 h | inhibition, % at 10 µM | actives 5% (n = 98,000)
CYP2C19 act = activators of human cytochrome P450 2C19; activation factor at 5 µM; P33261; recombinant CYP2C19, luciferin-H EGE luminescence; stronger effect = higher value; 0 = fully inhibited enzyme, 1 = untreated enzyme; 96,000 tested, under 10 active;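 active = activation factor of at least 2 at 5 µM in the primary screen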
PostGolgi yeast = growth inhibition of a yeast mutant, post-Golgi transport screen; actives 0.9% (n = 98,000); post-Golgi transport phenotypic cell assay; inhibition, % at 10 µM;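 also: yeast cells grown in 1536-well plates; yeast grown about 18 h at 30C before absorbance read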
CYP2C9 act = activators of human CYP2C9 | P11712 | recombinant CYP2C9, luciferin-H conversion, luminescence; stronger effect = higher value; factor 1 = untreated enzyme, 0 = blocked | activation factor at 5 µM | actives 1.4% (n = 96,000);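 active = activation factor of 2 or more for CYP2C9 at a 5 µM dose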
Numbers stand for hits; i = inactive; nt = no result given. Sampled rows, rich in hits. Any-hit rate of the full collection: about 32%. Rule as the data show it, unless noted: active = inhibition above about 30%; inactive = the rest.

SMILES	CYP2C9 inhib	CYP2C19 inh	PostGolgi ctrl	CYP2C19 act	PostGolgi yeast	CYP2C9 act
Cc1ccc(N=C2NC(=O)C(CC(=O)O)S2)cc1 (configuration not stated)	i	i	i	i	i	i
COc1ccc(CCNC(=O)CS(=O)Cc2nc(-c3cccs3)oc2C)cc1OC (configuration not stated)	i	i	i	i	i	i
C=CCn1c2ccccc2c2nnc(SCN3C(=O)c4ccccc4C3=O)nc21	78.6	90.2	i	i	39.5	i
Cc1cc(NC(=O)CCN2C(=O)C3C4C=CC(C4)C3C2=O)c2ccccc2n1 (configuration not stated)	i	i	i	i	i	i
O=C(NC1CCCCCC1)C1CCCN1S(=O)(=O)c1cccc2cccnc12 (configuration not stated)	i	75.4	i	i	i	i
O=C(c1ccc(F)cc1)c1cn[nH]c1-c1ccccc1O	i	i	i	i	i	i
COC(=O)c1cc(-c2c(C)oc3cc(OC(C)C)ccc3c2=O)c(C)o1	67	60	i	i	i	i
Cc1cc(NC(=O)C2C3C(=O)N(Cc4ccc(Cl)cc4)C(C(=O)NC(C)(C)C)C34C=CC2(C)O4)no1 (configuration not stated)	i	i	i	i	i	i
COc1ccccc1C(=O)NC(=S)N1CCCc2ccccc21	i	i	i	i	i	i
CCOc1ccc(NC(=O)CCN2CCN(S(=O)(=O)c3ccc(Cl)cc3)CC2)cc1	73.0	72.4	i	i	i	i
O=C(N/N=C/c1cccc(Cl)c1Cl)Nc1ccccc1	nt	nt	36.2	nt	i	nt
c1ccc(-c2nc3nc4ccccc4nc3n2Cc2ccco2)cc1	51	i	32	i	i	i
Cc1ccccc1NC(=O)C1C2CCCC1C2c1ccccc1 (configuration not stated)	i	i	i	i	i	i
CCCCOc1nc2ccccc2nc1C(C#N)S(=O)(=O)c1ccccc1 (configuration not stated)	77	78	i	i	i	i
CC(NC(=O)CSc1nnc(-c2cccc(S(=O)(=O)N3CCCCC3)c2)o1)C12CC3CC(CC(C3)C1)C2 (configuration not stated)	91	68	i	i	i	i
CCc1ccccc1NC(=O)/C(=C/c1ccco1)c1ccccc1	i	i	35	i	i	i
Cn1cccc1C(=O)NC(=O)CSc1nc2ccccc2s1	i	i	i	i	i	i
CCc1nnc(SCCSc2nnc(CC)n2N)n1N	i	i	i	i	i	i
Cc1nn(-c2ccccc2)c(Cl)c1C(=O)OC(C)C(=O)Nc1ccc2c(c1)OCO2 (configuration not stated)	79	85	i	i	i	i
COc1cc(C)nc(N(C)S(=O)(=O)c2ccccc2Cl)n1	i	73.4	i	i	i	i
CCc1ccc(N(C(=O)Cc2cccs2)C(C(=O)NC2CCCCC2)c2cn(C)nc2C)cc1 (configuration not stated)	i	73	i	i	i	i
CC(C)(C)n1ncc2c(=O)n(CC(=O)Nc3ccc4c(c3)OCCO4)cnc21	i	i	i	i	i	i
COc1ccccc1NC(=O)Nc1ccnn1C1CCCCC1	i	56.2	i	i	i	i
COc1ccc(NC(=S)Nc2nc(CC(=O)Nc3ccccc3OC)cs2)cc1	i	i	i	i	i	i
CCOC(=O)CSc1cc(CSc2ccccc2)nc(-c2ccccc2)n1	i	57.1	i	i	i	i
SMILES	CYP2C9 inhib	CYP2C19 inh	PostGolgi ctrl	CYP2C19 act	PostGolgi yeast	CYP2C9 act
O=C(O)c1cc(NCc2ccccc2)ccc1N1CCOCC1	i	i	i	i	i	i
COc1ccc(NC(=O)C(CC(C)C)NC(=O)c2ccccc2C)cn1 (configuration not stated)	52	54	i	i	i	i
CN(C)/C=N/c1nc2ccc3c(c2s1)CCCC3	i	81	nt	i	nt	i
COc1ccccc1CC(=O)Nc1cc(Cl)ccc1O	i	51	i	i	i	i
CSCCC(NS(=O)(=O)c1ccc2c(c1)oc(=O)n2C)C(=O)NC1CCCCC1 (configuration not stated)	i	71.6	i	i	i	i
CCOc1ccc(NC(=O)CCN2CCCCC2)cc1	i	i	i	i	i	i
CC(=O)c1ccc(NC(=O)CN2C(=O)COc3ccc(Cl)cc32)cc1	i	75	i	i	i	i
O=S(=O)(c1ccc(Br)cc1)N1CCN(c2ccc3nnc(-c4ccccc4)n3n2)CC1	80	60	56	i	i	i
CSc1ccccc1NC(=O)CN(Cc1ccccc1)S(C)(=O)=O	i	i	i	i	i	i
COc1ccccc1-c1noc(-c2ccccc2C(=O)Nc2ccccc2)n1	i	i	i	i	i	i
CCC(C)(C)n1nnnc1C(c1cc2ccc(OC)cc2[nH]c1=O)N1CCc2ccccc21 (configuration not stated)	98	54	40	i	i	i
O=C(CSc1nnnn1-c1ccccc1)NC(=O)NCc1ccco1	i	i	i	i	i	i
O=C(Cc1cccc2ccccc12)NNC(=O)Nc1cccc(Cl)c1	i	55.6	i	i	i	2.2
CCCC(=O)NC(c1ccco1)c1cc(Cl)c2cccnc2c1O (configuration not stated)	i	i	i	i	i	i
O=C(Oc1c(Cl)cc(Cl)c2cccnc12)c1ccco1	i	i	31	i	i	i
CCN(CC)CCNC(=O)c1ccccn1	i	i	i	i	i	i
COc1ccc(NS(=O)(=O)c2ccc(SC)cc2)cc1	96	100	50	i	i	i
CC(=O)N(CN1C(=O)c2ccccc2C1=O)c1ccccc1	i	59.3	i	i	i	i
COC(=O)c1cc(S(=O)(=O)N2CCOCC2)c(N2CCOCC2)cc1N1CCOCC1	76	i	i	i	i	i
O=C(Nc1ccccc1Cl)N1CCN(c2ccccn2)CC1	nt	nt	i	nt	i	nt
Cc1cccc(N=c2oc3cc(O)ccc3cc2C(N)=O)c1	69	i	i	i	i	i
COCCCn1c(SCc2ccc(OC)cc2)nc2cc(OC)c(OC)cc2c1=N	72	55	i	i	i	i
CCOc1cc(CNCCO)c(Cl)cc1OCC(=O)NCCc1ccccc1	i	58	i	i	i	i
O=C(OCC(=O)N1CCc2ccccc21)c1ccc(Cl)nc1	i	i	i	i	i	i
Cc1ccc(C(=O)c2ccc(C(F)(F)F)cc2)cc1	i	i	i	i	i	i
SMILES	CYP2C9 inhib	CYP2C19 inh	PostGolgi ctrl	CYP2C19 act	PostGolgi yeast	CYP2C9 act
CC1=CCC2C(=O)N(c3ccc(Br)cc3C)C(=O)C2C1 (configuration not stated)	60	78	i	i	i	i
CCCn1c(SCC(=O)NC(=O)NCc2ccco2)n[nH]c1=O	i	i	i	i	i	i
O=C(Nc1ccccn1)c1cccc(S(=O)(=O)N2CCCCC2)c1	nt	nt	i	nt	i	nt
O=C(NC1CCCC1)C(c1ccncc1)N(Cc1ccccc1)C(=O)Cc1cccs1 (configuration not stated)	i	61	i	i	i	i
CN(C)CCCOC(=O)c1ccc(Cl)cc1Cl	i	i	i	i	i	i
Cc1cc(C)n(S(=O)(=O)c2ccc(C(C)(C)C)cc2)n1	i	76	i	i	i	i
